From PubChem BioAssay
Most compounds without a hit are left out; they make up all but 5.7% or so of the library.
TGFb inhibitor: inhibitors of TGF-b signaling. Potency, µM (top dose mostly 46.1 µM), without a hit: at the highest dose activity, negative = inhibition, hits mostly inhibitors. HepG2 CAGA-GFP TGF-b/SMAD3 reporter, GFP fluorescence, 18 h; TGF-beta stimulated, 500 pg/mL final. AID 588855. 410,000 compounds, 1.2% hits; also: potency is read from the fitted curve at half-maximal effect; % is scaled to controls: 0 for no effect and ±100 for the full control effect; nearly all actives have a fitted effect of over 65% in size
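Per well, imaged GFP fluorescence of HEPG2 CAGA-GFP cells gives the signal; cells get compound, then TGF-beta (500 pg/mL final), 18 h at 37 degrees C; %Activity versus -TGF-beta and +DMSO controls.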
IL-1B inflam inh: inflammasome signaling inhibition, IL-1 beta readout. THP-1 LPS/ATP IL-1B secretion, AlphaLISA, 16 h; stronger effect = lower value. activity change, % at 57.5 µM. AID 743279. 360,000 compounds, 4.7% hits; in the data active = activity change below about -50%; inconclusive = mostly about -30% to -49%; also: % is scaled to controls: 0 for no effect and ±100 for the full control effect
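THP-1 cells pretreated 1 hr with compounds (up to 57.5 uM final), then stimulated with LPS (250 ng/mL final) plus ATP (1.25 mM final); secreted IL-1B measured by AlphaLISA after 16 hr, decreased signal indicating inhibition.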
ATXN2 expr inh: ATXN2 expression inhibition; 360,000 compounds, 0.72% hits; HEK-293 ATXN2-luciferase reporter, luminescence, 24 h; Potency, µM (titrated, usually from 57 µM), for inactives: at the highest dose activity change, negative = inhibition, usual class: inhibitors; also: potency is read from the fitted curve at half-maximal effect; % is scaled to controls: 0 for no effect and ±100 for the full control effect; nearly all actives have a fitted effect of over 55% in size
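qHTS (up to 57 uM final) was run with 24 h compound exposure of reporter cells at 37 °C. Each well was multiplexed: SteadyGlo luminescence measured ATXN2-luciferase expression after a fluorogenic Gly-Phe-AFC viability readout (25 uM final).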
ATXN viability: cell viability loss in ATXN counter-screen | S2 cells (HEK-293 line with an ATXN2-luciferase reporter) viability, CellTiter-Fluor protease fluorescence, 24 h | Potency, µM (doses to about 56.7 µM), hits mostly cytotoxic | 400,000 compounds, 0.49% hits; also: potency is read from the fitted curve at half-maximal effect; nearly all actives have a fitted effect of over 40% in size
HepG2 tox: HepG2 cytotoxicity, counter-screen for TGF-b inhibitors | Potency, µM (doses to about 46.1 µM), for inactives: at the highest dose activity change, negative = cytotoxicity, actives largely listed as cytotoxic | 410,000 compounds, 0.76% hits | AID 588856 | HepG2 CAGA-GFP viability, ATP luminescence, 18 h; also: potency is read from the fitted curve at half-maximal effect
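HepG2 CAGA-GFP cells (1000/well, DMEM with 1% FBS) received compound, then TGF-beta at 500 pg/mL final, and were incubated 18 hours at 37 degrees C. Viability was read by CellTiter-Glo luminescence. Media-only wells were set as complete cell-killing and DMSO as no toxicity.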
* marks the source's active call; other numbers are inactive results; ! = not active in a repeat. Unless noted, calls follow the shape of the dose curve; as a rule, active = well fitted curve in the direction sought with a large enough effect; inconclusive = small, poorly fitted or top-dose-only effect, or another doubt; inactive = no such curve, though single readings can be large; an effect the other way counts as inactive or inconclusive.

Screening O=c1oc2ccccc2c(O)c1Cc1cc(Cl)c2cccnc2c1O returned TGFb inhibitor 1.3%, IL-1B inflam inh 139.3, ATXN2 expr inh inconclusive, ATXN viability inactive and HepG2 tox -12.1%.
CCCCCn1c(NCc2ccc(OC)cc2)nc2ccccc21 was read as TGFb inhibitor 12.6µM*, ATXN2 expr inh inconclusive, ATXN viability inconclusive and HepG2 tox -48.5%.
C[C@@H]1CN(Cc2ccc3c(c2)CN(Cc2cccc4c2OCO4)CCO3)C[C@H](C)O1 was read as ATXN viability inactive.
For CCOc1ccccc1N(CC)C(=O)c1cc2c(=O)[nH]c3ccc(C)cc3c2s1 the results were TGFb inhibitor 0.9%, ATXN2 expr inh 9.1%, ATXN viability inactive and HepG2 tox 2.2%.
`O=C(Nc1cccc(-c2cn3ccccc3n2)c1)c1ccccc1` gave TGFb inhibitor 1.1%, IL-1B inflam inh -68.4*, ATXN2 expr inh 3.5%, ATXN viability inactive and HepG2 tox -1.0%.
`Cc1ccc(Cl)cc1-c1cc(C(=O)Nc2ccc(F)cc2)[nH]n1` gave TGFb inhibitor inconclusive, IL-1B inflam inh -60.1*, ATXN2 expr inh -38.3%, ATXN viability inconclusive and HepG2 tox -35.1%.
For CCCCC(F)(F)[C@@]1(O)CC[C@H]2[C@H](CC(=O)[C@@H]2CCCCCCC(=O)O)O1 the results were ATXN2 expr inh inconclusive and ATXN viability inactive.
`Cc1nnc(N2C(=O)c3cccc4c([N+](=O)[O-])ccc(c34)C2=O)s1` gave TGFb inhibitor inconclusive, IL-1B inflam inh -95.4*, ATXN viability inactive and HepG2 tox -23.2%.
Cn1c(=O)c2c(-c3ccc(Cl)cc3)n(CCc3ccccc3)cc2n(C)c1=O was read as TGFb inhibitor inconclusive, ATXN2 expr inh 7.5%, ATXN viability inactive and HepG2 tox -27.3%.
For Cc1cc([N+](=O)[O-])nn1CCCC(=O)O the results were TGFb inhibitor -6.4%, IL-1B inflam inh 18.7, ATXN2 expr inh 9.7%, ATXN viability inactive and HepG2 tox -3.9%.
For CC(Oc1ccc(Br)cc1)C(=O)NNC(=O)CCN1CCN(c2ccccc2)CC1 (stereo not drawn) the results were TGFb inhibitor -3.6%, IL-1B inflam inh -28.6, ATXN2 expr inh 0.0%, ATXN viability inactive and HepG2 tox -30.1%.
`Cn1cc(CN2CCC(C(=O)Nc3cccc(-c4cccc(F)c4)c3)CC2)cn1` gave TGFb inhibitor 11.2µM*, IL-1B inflam inh -29.3, ATXN2 expr inh -23.4%, ATXN viability inactive and HepG2 tox -57.6%.
`CN(C)[C@@H](CCOc1cccc2ccccc12)c1ccccc1` gave ATXN2 expr inh 31.6µM*! and ATXN viability inconclusive.
For O=C(C1=C(c2ccccc2)C(=O)c2ccccc2C1=O)c1ccccc1 the results were TGFb inhibitor 5.62µM*, IL-1B inflam inh -103.8*, ATXN2 expr inh inconclusive and HepG2 tox 10µM*.
For O=[N+]([O-])c1c(Nc2ccccc2O)cc(Cl)c2nonc12 the results were TGFb inhibitor 3.98µM*, IL-1B inflam inh -101.6*, ATXN2 expr inh 12.6µM*, ATXN viability 12.6µM* and HepG2 tox 10µM*.
Screening O=C(COC(=O)c1ncc(Cl)c(Cl)c1Cl)Nc1ccc(Cl)cn1 returned TGFb inhibitor -11.5%, IL-1B inflam inh 4.3, ATXN2 expr inh -7.1%, ATXN viability inactive and HepG2 tox 1.41µM*.
`Cc1c(-c2ccc(Cl)cc2)c(=O)oc2c(CN3CCN(C)CC3)c(O)ccc12` gave TGFb inhibitor -4.7%, ATXN2 expr inh -6.2%, ATXN viability inactive and HepG2 tox -27.8%.
`CC(O)(c1cccc(F)c1)c1nc(-c2cc(F)cc(F)c2)cs1` (stereo not drawn) gave TGFb inhibitor 11.2µM*, IL-1B inflam inh -12.3, ATXN2 expr inh 0.0%, ATXN viability inconclusive and HepG2 tox -64.0%.
